This note sets out measurements from PubChem BioAssay (NCI).

About 83,000 compounds went through this panel and 20% of them were active in at least one assay; those are over-represented in the sample as a whole.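 For each line, cells grew in 96-well plates with the test compound present at a single concentration for 48 hours.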 Values without a mark were called inactive. Active and inactive are the calls of the source. The calls were made as follows: active = growth percent below 10; inactive = the rest.

The test system of the test is HL-60(TB) leukemia. In words: NCI-60 one-dose screen, 48 h (100 = growth as untreated, 0 = no growth, -100 = all killed). As to conditions: 10 µM unless noted.
On to `Cc1ccc(C(=NN=C(N)N)c2ccc(C)cc2)cc1`, for which the growth is -28% (active).

Consider `COC(=O)[C@]12CC[C@@H](C)[C@H](C)[C@@H]1C1=CC[C@@H]3[C@@]4(C)C=C(O)C(=O)[C@@]5(C)COC(=C54)C[C@@]3(C)[C@]1(C)CC2`, for which the growth was -50% (active).

With `COC(=O)c1c2c(c(C)[n+]([O-])c1C)C(=O)C=C(NCc1ccc(Br)cc1)C2=O`, the growth is -19.4% (active).

As for `COc1ccc(C(=O)COc2ccc(/C=C3\Oc4ccc(OC)cc4C3=O)cc2)cc1`, the growth is 94.1%.

Consider `Nc1ccc2c(c1)C(=O)C(=O)c1c-2nc2ccccn12`, for which the growth is -47.3% (active).

For `Cc1cc(N)c2cc(NC(=O)/C=C\c3ccccc3Cl)ccc2n1`, the growth is -29.3% (active).

With `O=C(CCl)N1c2cccc3cccc(c23)N(C(=O)CCl)C1c1cn(-c2ccccc2)nc1-c1cccc([N+](=O)[O-])c1`, the growth was 27.7%.

As for `COc1ccc(Nc2nc(-c3cc(O)c(C)c(C)c3O)cs2)cc1`, the growth was 7.17% (active).

For `Nc1nc2c(ncn2[C@@H]2O[C@H](CS)[C@@H](O)[C@H]2O)c(=O)[nH]1`, the growth was 101%.

`O=C(c1ccc2ncc(-c3nc(NC4CC4)ncc3F)n2c1)N1CCOCC1`: the growth is -30.3% (active).

On to `CC(=O)N/C(=C1/OC(C(O)C(O)C(O)CO)CN1C)[P+](c1ccccc1)(c1ccccc1)c1ccccc1` (stereo not given), for which the growth is 97.9%.

With `CCCCCOc1ccc(/C=N/Nc2cc(C)nc3ccc(Cl)cc23)cc1`, the growth is 0.0681% (active).

With `CCC1S/C(=N\N=C(\C)c2cc3cc(Cl)ccc3o2)N(c2ccccc2)C1=O` (stereo not given), the growth is 103%.

As for `ClC1=C(Cl)C(Cl)=C(Cl)C1=C/C=C/c1ccccc1`, the growth was -45.5% (active).

For `C/C(=N/Nc1nc2ccccc2n1C)c1ccccn1`, the growth was -19% (active).

`N#Cc1c(Nc2ccc(N3CCOCC3)cc2)nc(SCC(=O)c2ccc(Br)cc2)nc1-c1ccccc1`: the growth is 86.2%.

In the case of `COc1cc(NN=C(c2ccc(O)cc2)c2ccc(O)cc2)c([N+](=O)[O-])cc1[N+](=O)[O-]`, the growth was 133%.

In the case of `COc1ccc2c(c1)c(-c1nonc1-c1c[nH]c3ccc(Br)cc13)cn2C`, the growth was 53.2%.

Turning to `C=C1C(=O)O[C@H]2[C@H]1CC/C(CNC(=O)c1cc3ccccc3[nH]1)=C\CC[C@@]1(C)O[C@@H]21`, the growth was -41.5% (active).

As to `Cc1ccc(Cl)cc1NC(=O)c1sc2nc3c(cc2c1N)C(=O)CCC3`, the growth was 82.2%.

For `COc1ccc(/C=c2\nc3n(-c4ccccc4)c4nc5c6c(sc5c(=N)n4n-3c2=O)CCCC6)cc1`, the growth is 101%.

Consider `COc1ccc(/C=C/C(=O)c2cc3c(N)c(C(=O)Nc4cccc(Cl)c4C)sc3nc2C)cc1`, for which the growth is 4.92% (active).

Consider `O=c1cc(C(F)(F)F)[nH]c(=S)[nH]1`, for which the growth is 94.1%.

Consider `COc1ccc(-c2nn(-c3cccc(NC(=O)c4cc(C(F)(F)F)cc(C(F)(F)F)c4)c3)cc2-c2ccncc2)cc1Cl`, for which the growth is 88.9%.

For `CN(C)CCCC(C#N)c1ccccc1` (stereo not given), the growth is 118%.

For `O=c1oc2ccc(Cl)cc2c(=O)n1-c1ccc(F)cc1F`, the growth was -28.8% (active).

Turning to `NCCNc1ccc2cc(-c3nc4ccccc4[nH]3)c(=O)oc2c1`, the growth was 80.1%.

On to `CCn1c2ccc(N(C)C)cc2c2cc(N(C)C)ccc21`, for which the growth was 66.1%.

For the compound `Cc1cc(NC(=O)C2c3ccccc3C(=O)N(CC(C)C)C2c2cccs2)no1` (stereo not given), the growth was 0.0249% (active).

With `COc1cccc(-c2cn3c(ccc4ccccc43)n2)c1`, the growth was 6.28% (active).

`O=[N+]([O-])c1ccc(NC(=S)N/N=C/c2cc3ccccc3n3nnnc23)cc1`: the growth is 27.4%.

For the compound `CC(=O)O.CC(=O)O.O.[Fe]`, the growth is 114%.

As to `COc1cc2cc3cc4cc(OC)c(OC)cc4c(C)[n+]3cc2cc1OC` (tested in a mixture with another compound), the growth was 33%.

Take `COc1ccc(C2CC(c3cccs3)=NN2c2ccc(S(N)(=O)=O)cc2)cc1` (stereo not given): the growth was 73.7%.

For `O=S(=O)(Nc1cccc2cc(OS(=O)(=O)c3ccccc3)ccc12)c1ccccc1`, the growth was 41.4%.

Turning to `CCCCN1CCCn2c1nc1c2c(=O)n(CCC)c(=O)n1CCC`, the growth was 109%.

In the case of `CN1CCN(Cc2ccc(NC(=O)c3cncc(C#Cc4nc(N)nc5[nH]ncc45)c3)cc2C(F)(F)F)CC1`, the growth is 1.4% (active).

For `c1ccc(C2CCCCC2)c(OCCCCCN2CCNCC2)c1`, the growth is 28.2%.

With `CCOC(=O)CNP(=O)(OC[C@@H](Cc1ccccc1)NC(=O)c1cc2ccccc2s1)Oc1ccccc1` (stereo not given in full), the growth was 79.4%.

On to `Nc1cc2c(cc1Cl)-c1ccc(Cl)cc1C2=O`, for which the growth was 75.7%.
